Data on 40 compounds can be found in PubChem BioAssay AID602358 (National Center for Advancing Translational Sciences (NCATS), 2012).

Structures are written as SMILES. Inconclusive results are not listed. Calls of active or inactive are those of the source. Calls follow the shape of the dose curve; as a rule, active = well fitted inhibition curve with a large enough effect; inconclusive = small, poorly fitted or top-dose-only effect; inactive = flat fitted curve, though single readings scatter.

For the assay, the target named is Luciferin 4-monooxygenase (Photinus pyralis) (UniProt P08659). The assay is described as follows: FLuc inhibitory activity for the follow-up compounds in a biochemical assay with Km concentrations of substrate and 500microM CoASH. As to conditions: purified FLuc, Km substrates + 500 uM CoASH, luminescence; series mostly up to 57.5 µM; activity change, negative = inhibition: at the top concentration. An excerpt: NCGC Assay Overview: Firefly (Photinus pyralis) luciferase is one of the most commonly used transcriptional reporters. It is considered one of the more dynamically responsive reporters - that is, responsive to changes in reporter transcription - as it requires no post-translational modifications and is enzymatically active directly after protein synthesis (Wood, 1998). With no endogenous expression in mammalian cells and without the requirement of external excitation, it offers very little background signal, thus generally providing excellent signal to background for most assays. Previous profiling work to determine the prevalence of compounds that affect FLuc enzymatic activity (PubChem AID 411) identified that ~3% of the MLSMR library (then at ~72K) inhibited FLuc. […] Of the compounds identified in this profile that inhibited FLuc, 151 compounds were selected for further analysis, in an effort to better understand their mode of inhibiting FLuc. The assay described here was to determine the activity of the compounds in an FLuc assay that contained KM concentrations of substrates and 500uM CoASH.
Luciferin 4-monooxygenase (Photinus pyralis), sequence (P08659 whole entry, looked up): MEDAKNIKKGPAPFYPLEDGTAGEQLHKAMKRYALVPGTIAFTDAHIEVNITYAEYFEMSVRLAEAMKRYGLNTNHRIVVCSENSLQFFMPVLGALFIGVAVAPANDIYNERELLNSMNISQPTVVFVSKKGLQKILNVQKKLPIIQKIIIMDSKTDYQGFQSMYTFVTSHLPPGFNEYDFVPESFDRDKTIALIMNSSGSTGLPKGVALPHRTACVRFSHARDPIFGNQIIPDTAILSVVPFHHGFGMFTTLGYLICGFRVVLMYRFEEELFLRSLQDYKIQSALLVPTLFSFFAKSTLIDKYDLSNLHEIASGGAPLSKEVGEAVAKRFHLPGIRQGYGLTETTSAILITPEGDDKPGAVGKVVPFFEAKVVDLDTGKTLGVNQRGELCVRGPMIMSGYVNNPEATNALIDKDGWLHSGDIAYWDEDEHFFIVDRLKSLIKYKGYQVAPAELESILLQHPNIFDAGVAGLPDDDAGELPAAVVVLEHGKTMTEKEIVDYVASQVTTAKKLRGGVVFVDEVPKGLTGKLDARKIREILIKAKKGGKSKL
NCGC Assay Protocol Summary: Reagents: 50mM Tris acetate, pH 7.5; 10mM Mg acetate; 10uM D-luciferin (Sigma #L9504); 10uM ATP; 0.01% Tween-20; 0.05% BSA; 10nM P. pyralis luciferase (Sigma #L9506); 500 uM CoASH Control compounds used were two known firefly luciferase inhibitors (3-(5-(3-chlorophenyl)-1,2,4-oxadiazol-3-yl)benzoic acid and 5-(2-fluorophenyl)-3-phenyl-1,2,4-oxadiazole), and DMSO. Three microliters containing firefly luciferase substrates in buffer (final concentrations: 50mM Tris acetate, pH 7.5, 10mM Mg acetate, 0.01% Tween-20, 0.05% BSA, 10uM D-luciferin, 10uM ATP, and 500 uM CoASH) are dispensed into each well of a Greiner white, solid-bottom 1536-well format plate using a flying reagent dispenser (FRD). These assay plates were then treated with 23nL of compound or DMSO using a Kalypsys pin tool, which allows for delivery of a 12-point intraplate titration of each compound to the assay plate (quantitative HTS), with a final compound concentrations ranging from approximately ~60uM to 0.3nM. One microliter of firefly luciferase in 500mM Tris-acetate buffer was then delivered by FRD to each well for a final enzyme concentration of 10nM. Luciferase activity was then measured using a ViewLux CCD imager (PerkinElmer), with an average exposure time of 2-30 seconds (2X binning, medium/high gain).
As to `COc1ccc2nc(NC(=O)c3cccs3)sc2c1`, the Potency was 13 µM (active). On to `COc1ccc2nc(NC(=O)c3ccccc3C(=O)O)sc2c1`, for which the Potency is 6.51 µM (active). `O=C(Nc1ccccc1C(=O)O)c1cccc(S(=O)(=O)N2CCCC2)c1`: the Potency was 18.3 µM (active). Consider `O=C(Nc1c(Cl)cc(Cl)cc1-c1nc2ccccc2s1)c1ccc(Br)o1`, for which the “activity change, negative = inhibition” value was -5.98% (inactive). Regarding `O=C(O)c1ccc(NC(=O)c2cccc(NC(=O)c3cccs3)c2)cc1`, the Potency was 5.8 µM (active). The same measure, in the same setting: the figure for `C/C(=N\NC(=O)c1ccccc1NC(=O)c1ccc(Cl)cc1)c1ccncc1` is 0.0046 µM (active). For `O=C(Nc1ccccc1C(=O)O)c1cc(S(=O)(=O)NCc2ccccc2)ccc1Cl`, the “activity change, negative = inhibition” value was -9.7% (inactive). Same read-out and setting: the figure for `COc1ccc(C(=O)Nc2ccccc2-c2nc3ccccc3s2)c(OC)c1` is -9.63% (inactive). With `Cc1c(NC(=O)C(C)(C)C)cccc1-c1nc2ccccc2s1`, the Potency was 1.46 µM (active).

For `O=C(O)c1cccc(NC(=O)c2ccccc2NC(=O)c2ccco2)c1`, the Potency is 20.6 µM (active).

As for `Cc1ccc(C(=O)Nc2cccc(C(=O)O)c2)cc1S(=O)(=O)N1CCCCC1`, the Potency is 3.66 µM (active).

Consider `Cn1c(N/N=C/c2cc3ccccc3nc2Cl)nc2ccccc21`, for which the Potency is 0.0231 µM (active). The same measure, in the same setting: with `CN(C)S(=O)(=O)c1ccc(C(=O)Nc2ccccc2C(=O)O)cc1` the figure was 9.19 µM (active); with `Cc1ccc(C(=O)Nc2ccccc2C(=O)O)cc1S(=O)(=O)N1CCCCCC1`, 0.919 µM (active).

For the compound `Cc1ccccc1C(=O)Nc1cccc(C(=O)Nc2ccccc2C(=O)O)c1`, the Potency was 16.3 µM (active). Same read-out and setting: the figure for `CCOc1c(Cl)cc(C(=O)Nc2ccccc2C(=O)O)cc1Cl` is 11.6 µM (active); for `COc1ccc2nc(NC(=O)c3cccc(S(=O)(=O)N4CCOCC4)c3)sc2c1` it is 14.6 µM (active). Regarding `COc1cc(OC)cc(C(=O)Nc2ccccc2-c2nc3ccccc3s2)c1`, the “activity change, negative = inhibition” value was -5.72% (inactive). For `Cc1ccc(C(=O)O/N=C(\N)c2ccccn2)cc1`, the Potency is 0.0092 µM (active).

Regarding `O=C(O)c1ccc(NC(=O)c2cc(S(=O)(=O)N3CCCCC3)c(Cl)cc2Cl)cc1`, the “activity change, negative = inhibition” value is -8.29% (inactive). Regarding `COc1ccc2nc(NC(=O)c3nc(S(=O)(=O)Cc4ccc(C)cc4)ncc3Cl)sc2c1`, the Potency was 2.06 µM (active). On the same count and under the same terms, the figure for `O=C(Nc1ccccc1C(=O)O)c1ccccc1` is 23.1 µM (active).

As for `Cc1ccc(NS(=O)(=O)c2ccc(Cl)c(C(=O)Nc3cccc(C(=O)O)c3)c2)cc1`, the “activity change, negative = inhibition” value is -9.97% (inactive). For the compound `COc1ccc(C(=O)Nc2ccccc2C(=O)Nc2ccc(C(=O)O)cc2)cc1`, the Potency is 0.517 µM (active). With `c1ccc2sc(-c3ccc4c(c3)OCO4)nc2c1`, the Potency is 0.103 µM (active). Same read-out and setting: the figure for `COc1ccccc1C(=O)Nc1ccc(C(=O)Nc2ccccc2C(=O)O)cc1` is 20.6 µM (active). `CC(C)Oc1ccc(C(=O)Nc2ccc(-c3nc4ccccc4s3)cc2)cc1`: the “activity change, negative = inhibition” value was -11.1% (inactive). On the same count and under the same terms, the figure for `Cc1ccc(S(=O)(=O)N2CCOCC2)cc1C(=O)Nc1ccccc1C(=O)O` is -24.6% (inactive). On to `O=C(O)c1cccc(NC(=O)c2cccc(NC(=O)C3CCCO3)c2)c1` (stereo not given), for which the Potency is 18.3 µM (active). Still for that read-out and setting: with `CC(C)c1ccc(-c2nc3ccccc3s2)cc1` the figure was 0.013 µM (active); with `Oc1ccc(-c2nc3ccccc3s2)c(O)c1`, 1.83 µM (active).

For `COc1ccc2nc(NC(=O)CCc3nc(-c4ccccc4F)no3)sc2c1`, the “activity change, negative = inhibition” value is -17.4% (inactive). Take `O=C(COC(=O)c1ccccc1[N+](=O)[O-])c1ccc2c(c1)OCO2`: the Potency is 0.0023 µM (active).

As to `CCOc1ccc(C(=O)Nc2cccc(C(=O)O)c2)cc1Cl`, the Potency was 0.919 µM (active). As to `CN=c1scc(-c2ccccc2F)n1/N=C/c1ccc[nH]1`, the Potency was 0.0163 µM (active). Same read-out and setting: with `CCn1c(C)nc2cc(-c3nc4n(n3)Cc3ccccc3-4)ccc21` the figure was 0.0146 µM (active). Turning to `Cc1cccc(NS(=O)(=O)c2cccc(C(=O)Nc3cccc(C(=O)O)c3)c2)c1`, the “activity change, negative = inhibition” value is -13.2% (inactive).

In the case of `O=C(Cc1ccc(Cl)cc1)Nc1cccc(C(=O)Nc2ccccc2C(=O)O)c1`, the Potency was 25.9 µM (active).

For `Cc1ccc2nc(-c3ccc(N)cc3)sc2c1`, the Potency is 0.0326 µM (active). As for `Cc1ccc(C(=O)Nc2cccc(C(=O)O)c2)cc1S(=O)(=O)N1CCCC1`, the Potency was 5.17 µM (active).
